Reference: PubChem BioAssay (NCI)
This is part of a sample that, as a whole, favours compounds with a hit. Of some 79,000 tested, about 15% had one in any assay. A number with no mark means an inactive call. Active and inactive are the calls of the source. No stated cut-off is given here; in the data, active means growth inhibition above about 70%; inactive means the rest.

Key:
[1] = NCI Yeast Anticancer Drug Screen. Data for the rad50 strain (AID 155);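 further: 0% = growth of vehicle-only cultures of the same strain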; conditions: S. cerevisiae rad50 strain growth inhibition, stronger effect = higher value
How it was run: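 Yeast carrying a defined DNA repair defect were exposed to test compounds, and growth was compared with vehicle-treated controls to give percent inhibition.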

[2] = NCI Yeast Anticancer Drug Screen. Data for the mec2-1 strain (AID 157); conditions: S. cerevisiae mec2-1 strain, stronger effect = higher value
How it was run: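 Growth inhibition is read against vehicle-treated controls after compound exposure of the mec2-1 yeast strain, which is defective in DNA damage repair or cell cycle control.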

[3] = NCI Yeast Anticancer Drug Screen. Data for the sgs1 mgt1 strain (AID 161);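 further: 0% = growth of cultures given vehicle only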; conditions: S. cerevisiae sgs1 mgt1 strain, stronger effect = higher value
How it was run: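 Yeast cells carrying a defined DNA-repair defect were exposed to test compounds. Growth inhibition was measured relative to vehicle-treated controls.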

[4] = NCI Yeast Anticancer Drug Screen. Data for the cln2 rad14 strain (AID 165);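 further: 0% = growth equal to vehicle treated cultures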; conditions: S. cerevisiae cln2 rad14 strain, stronger effect = higher value
How it was run: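 Growth inhibition, relative to vehicle-treated controls, is the read-out. The test organism is a yeast strain with defined genetic alterations, cln2 rad14.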

[5] = NCI Yeast Anticancer Drug Screen. Data for the bub3 strain (AID 167); conditions: S. cerevisiae bub3 mutant strain, stronger effect = higher value
How it was run: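 Compounds were applied to a genetically altered yeast strain carrying a cell-cycle control defect. Growth inhibition was scored against vehicle-treated controls.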

[6] = NCI Yeast Anticancer Drug Screen. Data for the mlh1 rad18 strain (AID 175); conditions: S. cerevisiae mlh1 rad18 strain growth inhibition, stronger effect = higher value
How it was run: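 Cells of a genetically altered yeast strain, deficient in DNA damage repair, were treated with compound. Their growth was then compared with that of vehicle-treated cultures to give inhibition.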

[7] = at 5.0 µM (retest, dose inferred, filed as 0.5)
[8] = at 50.0 µM (retest, dose inferred, filed as 5.0)

SMILES | growth inhibition [1, 7] [%] | growth inhibition [1, 8] | growth inhibition ([1]; at 50.0 µM) | growth inhibition [2, 7] [%] | growth inhibition [2, 8] | growth inhibition ([2]; at 50.0 µM) | growth inhibition [3, 7] [%] | growth inhibition [3, 8] | growth inhibition ([3]; at 50.0 µM) | growth inhibition [4, 7] [%] | growth inhibition [4, 8] | growth inhibition ([4]; at 50.0 µM) | growth inhibition [5, 7] | growth inhibition [5, 8] | growth inhibition ([5]; at 50.0 µM) | growth inhibition [6, 7] [%] | growth inhibition [6, 8] | growth inhibition ([6]; at 50.0 µM)
COc1ccc(NC(=O)CCC(=O)C(C)C(=O)c2ccccc2)cc1 (stereo not given) | 0 | -1% | 59.8% | -1 | 3% | 16.2% | 14 | 0% | 26.8% | -1 | 10% | 49.2% | 0% | 21% | 21.6% | -2 | 6% | 24.3%
COC(=O)c1c[nH]c2ccc(Br)cc12 | -3 | 23% | 30.9% | 8 | 43% | 28.8% | -1 | 19% | 31.8% | -9 | -20% | 44% | 7% | 22% | 68.5% | 23 | 40% | 40.5%
CC(C)(C)C(=O)Nc1ccc2c(c1)C(=O)c1ccccc1C2=O | 62 | 96% (active) | 82% (active) | 44 | 85% (active) | 79.2% (active) | 44 | 91% (active) | 80.7% (active) | 38 | 75% (active) | 83.2% (active) | 46% | 71% (active) | 87.5% (active) | 62 | 96% (active) | 86.5% (active)
COC(=O)c1cc(-c2ccc([N+](=O)[O-])cc2)c2c(=O)n(-c3ccccc3)[nH]c2n1 | 0 | 84% (active) | 89.8% (active) | -1 | 75% (active) | 91.1% (active) | -1 | 85% (active) | 61.1% | -3 | 77% (active) | 42.4% | -3% | 83% (active) | 50.2% | -3 | 86% (active) | 92.2% (active)
COc1ccc2nc3cc(Cl)ccc3c(Nc3ccc(O)c(CN4CCN(C)CC4)c3)c2c1 | 25 | 43% | 66.9% | 7 | -11% | -26.7% | 8 | 6% | 32% | 21 | 2% | 27.6% | 8% | 6% | -33.8% | 13 | 1% | -2.9%
Cc1ccc(S(=O)(=O)N/N=C(\C=C\c2ccccc2)c2ccccc2)cc1 | -1 | 32% | 59.1% | 5 | 57% | 63.9% | 24 | 47% | 59.5% | -19 | 16% | 44.4% | 15% | 49% | 41.1% | 20 | 70% (active) | 37.1%
CC/C(=N\O)c1ccc2cc(Br)c3ccccc3c2c1 | 5 | 89% (active) | 98.7% (active) | -2 | 89% (active) | 98.9% (active) | 10 | 88% (active) | 98.7% (active) | -10 | 84% (active) | 96.8% (active) | -4% | 87% (active) | 98.8% (active) | 5 | 88% (active) | 98.6% (active)
CCCCCN(CCCCC)CC(=O)OCC1(C)CCCC2(C)C3CCC(C(C)C)=CC3=CCC12 (stereo not given) | 1 | 22% | -3.45% | 2 | 54% | -9.75% | -3 | 80% (active) | 74.2% (active) | -1 | 39% | -59% | 1% | 73% (active) | -8.05% | 2 | 67% | 28.4%
COc1ccc2c(c1)Cc1ccccc1C2=O | 14 | 34% | 15.8% | 3 | 8% | 4% | 0 | 1% | 6.75% | 1 | 3% | -0.35% | 75% (active) | 85% (active) | 40.6% | 2 | 14% | 9.1%
CN(C)C(=S)/N=c1\ssc(=S)n1C | 2 | 0% | 86.7% (active) | 2 | 4% | 27.4% | 2 | -1% | 90.7% (active) | 1 | 4% | 72.1% (active) | -1% | -1% | 87.8% (active) | 0 | 6% | 84.8% (active)
